# Several values for one entry are separate records, joined by “and”; a condition that tells them apart may be missing. Identical values can stand only once. Records with an inconclusive call do not appear. Activity calls are given as the source filed them. Calls come from the whole dose curve; as a rule, active = well fitted activation curve with a large enough effect; inconclusive = small, poorly fitted or top-dose-only effect; inactive = no such curve, though single readings can be large or run the other way.
# Target: Cellular tumor antigen p53 (Homo sapiens) (UniProt P04637)
# Experiment: Primary qHTS for small molecule compounds that upregulate eGFP-tagged delta133p53alpha (in N-terminal) cells. (AID 2060322); note: nearly all actives have a fitted effect of over 75% in size;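 for activation: series mostly up to about 56 µM; 0% = DMSO vehicle and 100% = reference activator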
# Conditions: NCI-H358 eGFP-delta133p53alpha fluorescence, 24 h; activation: hits give high values
# In short: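 NCI-H358 cells pre-induced 24 h with 10 ng/ml doxycycline to express N-terminal eGFP-delta133p53alpha, then dosed 24 h at 37C without doxycycline; fixed, Hoechst-stained, GFP intensity by laser scanning cytometry, normalized to DMSO (0%) and 57.5 uM 5-azacytidine (100%).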
# Potency is the fitted concentration of half-maximal effect.
# Sequence of Cellular tumor antigen p53 (Homo sapiens) (P04637 whole entry, looked up): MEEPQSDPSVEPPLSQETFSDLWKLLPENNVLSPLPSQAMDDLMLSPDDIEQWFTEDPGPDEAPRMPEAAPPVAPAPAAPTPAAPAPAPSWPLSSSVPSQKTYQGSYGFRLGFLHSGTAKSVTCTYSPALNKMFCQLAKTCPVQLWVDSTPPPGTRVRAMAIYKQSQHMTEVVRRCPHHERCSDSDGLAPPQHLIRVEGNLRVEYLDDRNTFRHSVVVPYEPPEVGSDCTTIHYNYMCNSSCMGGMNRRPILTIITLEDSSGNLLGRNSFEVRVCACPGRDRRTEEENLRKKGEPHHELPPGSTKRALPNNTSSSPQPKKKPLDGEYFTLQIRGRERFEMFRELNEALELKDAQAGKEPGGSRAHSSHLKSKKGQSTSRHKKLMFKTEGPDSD
SMILES,Potency,activation
CN(C)CCc1c[nH]c2ccc(Cn3cncn3)cc12,21.7 µM (active),
NC(CS)C(=O)O (stereo not given),,-24.3% (inactive)
CC1=C(CO)C(=O)O[C@@H]([C@@H](C)[C@H]2CC[C@H]3[C@@H]4C[C@H]5O[C@]56[C@@H](O)C=CC(=O)[C@]6(C)[C@@H]4CC[C@]23C)C1,3.85 µM (active),
N[C@H](C(=O)O)[C@@H](O)c1ccc(O)c(O)c1,,5.02% (inactive)
OCc1ccccc1O[C@@H]1O[C@H](CO)[C@H](O)[C@H](O)[C@H]1O,,15.8% (inactive)
CC(C)C(C)(C)C(C)(C)C(C)(C)S,,5.08% (inactive)
O=C(c1ccco1)N1CCNCC1,,-10.9% (inactive)
CC1(C)C(=O)CCC2(C)C1C(O)C=C1COC(=O)C12O (stereo not given),,25.2% (inactive)
Cc1cc(=O)[nH]c(=S)[nH]1,,19.2% (inactive)
COc1ccc2c(c1)c(CC(=O)OCC(=O)O)c(C)n2C(=O)c1ccc(Cl)cc1,,-15.1% (inactive) and 5.95% (inactive)
Cc1cc2nc3c(=O)[nH]c(=O)nc-3n(C[C@H](O)[C@H](O)[C@H](O)CO)c2cc1C,,-36.8% (inactive)
CC(C)=CCNc1ncnc2c1ncn2[C@@H]1O[C@H](CO)[C@@H](O)[C@H]1O,,-20.9% (inactive)
O=C1CC2(CCCC2)CC(=O)N1,,-7.34% (inactive)
O=C(O)c1ccc(-c2cc3cccnc3c(-c3ccc4nonc4c3)n2)cc1,,3.89% (inactive)
Cc1cc(C)nc(NS(=O)(=O)c2ccc(N)cc2)n1,,24.3% (inactive)
CCOC(=O)[C@H]1O[C@H]1C(=O)N[C@@H](CC(C)C)C(=O)NCCC(C)C,,17.3% (inactive)
O=C(Nc1ccc(Cl)cc1)Nc1ccc(Cl)c(Cl)c1,,0.565% (inactive)
C[C@@H](O)[C@H]1C(=O)N2C(C(=O)OCOC(=O)C(C)(C)C)=C(SC3CN(C4=NCCS4)C3)[C@H](C)[C@H]12,,-12.3% (inactive)
CC(C(=O)O)c1cccc(Oc2ccccc2)c1 (stereo not given),,32.2% (inactive)
CS(=O)(=O)c1ccc(-c2cn3ccccc3n2)cc1,,-26.8% (inactive)

SMILES,Potency,activation
CNc1c2c(nn1C)CCCC2,,-18.4% (inactive)
O=C1c2c(O)cccc2[C@@H]([C@@H]2O[C@H](CO)[C@@H](O)[C@H](O)[C@H]2O)c2cc(CO)cc(O)c21,,-15.3% (inactive)
[O-][n+]1cccc(CO)c1,,20.1% (inactive)
CC(C)c1cc2c(c(O)c1O)[C@@]13CCCC(C)(C)[C@@H]1[C@H](OC3=O)C2=O,,0% (inactive)
O=C(CCOCCOCCOCCOCCC(=O)Nc1c(I)cc(I)c(C(=O)O)c1I)Nc1c(I)cc(I)c(C(=O)O)c1I,,-9.21% (inactive)
Nc1ncnc2c1ncn2[C@@H]1O[C@H](COP(=O)(O)O)[C@@H](O)[C@H]1O,,5.08% (inactive)
CCc1cccc(CC)c1NC(=O)CN(CC(=O)O)CC(=O)O,,26.6% (inactive)
CCC[C@H](N[C@@H](C)C(=O)N1[C@H](C(=O)O)C[C@@H]2CCCC[C@@H]21)C(=O)OCC,,-15.3% (inactive)
O=C(NC1CCN(CCc2c[nH]c3ccccc23)CC1)c1ccccc1,,2.51% (inactive)
O=C(O)[C@H]1O[C@H](Oc2cc3oc(-c4ccccc4)cc(=O)c3c(O)c2O)[C@H](O)[C@@H](O)[C@H]1O,,28.4% (inactive)
COC(=O)c1cc(S(N)(=O)=O)ccc1OC,,-3.95% (inactive)
COc1cc(C(=O)NC2CCCNC2)cc(OC)c1OC (stereo not given),,-3.95% (inactive)
CON=C(C(=O)N[C@@H]1C(=O)N2C(C(=O)O)=C(Cn3ccc(=N)n3CCO)CS[C@H]12)c1csc(N)n1,,23.9% (inactive)
CCOC(=O)CN1CCCC1=O,,-0.837% (inactive)
CC(C=CC=C(C)C=CC1=C(C)CCCC1(C)C)=CC=CC=C(C)C=CC=C(C)C=CC1=C(C)CCCC1(C)C,,13.6% (inactive)
CCCCCOc1ccccc1/C(=C\SC)n1ccnc1,,-16.7% (inactive)
CC(=O)NCc1c(I)c(NC(C)=O)c(I)c(C(=O)O)c1I,,16.4% (inactive)
Nc1ncnc2c1ncn2Cc1c(F)cccc1Cl,,-17.6% (inactive)
O=C(O)Cn1cnnn1,,-6.21% (inactive)
N[C@H](C(=O)O)c1ccc(O)cc1,,-13.4% (inactive)

# — PubChem BioAssay (NCATS)
